Data from PubChem BioAssay (NCI).
This is part of a sample that, as a whole, favours compounds with a hit. Of some 83,000 tested, about 20% had one in any assay.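 The endpoint reported here, percent growth, reads 100 for growth as untreated, 0 for no net growth and -100 for all cells dead.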 Activity calls are given as the source filed them.

These molecules were tested on A498 renal (assay: NCI-60 one-dose screen, 48 h (100 = growth as untreated, 0 = no growth, -100 = all killed)). Conditions: 10 µM unless noted.
Procedure: Growth inhibition of the A498 human tumor cell line is measured as a screen for anti-cancer activity. Cells are grown in 96 well plates and exposed to the test compound for 48 hours. Compounds are tested at a single concentration, which is 10^-5 M for most compounds. The reported endpoint is percent growth (GI% or GIPRCNT), where numbers from 0 - 100% represent growth inhibition, and numbers from -100% - 0 represent cell death. For example, a value of 40 represents 60% growth inhibition. A value of 0 means no net growth occurred over the course of the experiment. A value of -40 indicates 40% of cells at the beginning of the experiment died by the end of the experiment. A value of -100 means all cells are dead at the end of the experiment.
NCI-60 Human Tumor Cell Lines Screen was performed using the standard one-dose NCI protocol, which is described in more detail at https://dtp.cancer.gov/discovery_development/nci-60/default.htm.
Compounds with GIPRCNT values below 10 were considered active. Activity score was based on GIPRCNT using the following formula: […]
Score is 0 for GIPRCNT values of 100 or above, 50 for GIPRCNT values of 0, and 100 for GIPRCNT values of -100.

Row | SMILES | growth
1 | O=C(O)C(=Cc1c2ccccc2cc2ccccc12)C(=O)O | 83.3% (inactive)
2 | Cc1ccc(S(=O)(=O)N2CCC(C(=O)Nc3ccc(F)cc3F)CC2)cc1 | 83.7% (inactive)
3 | C=C1C(=O)O[C@H]2[C@H](O)[C@@H](C)CCC/C(C)=C/CC[C@@]3(C)O[C@@H]3C[C@@H]12 | 91.8% (inactive)
4 | COc1cc(C(=O)/C=C/c2cc(C(=O)c3cc(OC)c(OC)c(OC)c3)ccc2OC)ccc1N | -6.91% (active)
5 | CCN1C(=O)N(CC)C2C1NN=c1s/c(=C\c3ccccn3)c(=O)n12 (stereo not given) | -29.2% (active)
6 | Cc1cc(C)c(NC(=O)c2sc3nc4c(cc3c2N)CN(Cc2ccccc2)CC4)c(C)c1 | 1.87% (active)
7 | COc1cc2oc(-c3cccc(NC(=O)Nc4ccc5c(c4)OCO5)c3)cc(=O)c2c(OC)c1OC | 77.1% (inactive)
8 | COc1ccc(C(=O)N2CCN(C(=O)c3cc(OC)c(OC)c(OC)c3)CC2)cc1OCCCCOc1cc2c(cc1OC)C(=O)N1CCC[C@H]1C=N2 | 95.5% (inactive)
9 | CC(Br)C(OC(=O)c1ccccc1Cl)c1cc2c(cc1Br)OCO2 (stereo not given) | 88.5% (inactive)
10 | O=C(Nc1ccc(F)cc1)c1cc([N+](=O)[O-])ccc1O | 25.5% (inactive)
11 | COc1ccc(C(=O)c2cc(OC)c(OC)c(OC)c2)cc1/C=C/C(=O)c1ccc2c(c1)OCO2 | 71.9% (inactive)
12 | C=C1C(=O)O[C@H]2[C@H]1CC/C(COC(=O)NCc1ccc(OC)cc1)=C\CC[C@@]1(C)O[C@@H]21 | 89.4% (inactive)
13 | Cc1ccc(S(=O)(=O)OC2COCOC2C(OS(=O)(=O)c2ccc(C)cc2)C2OCOCC2OS(=O)(=O)c2ccc(C)cc2)cc1 (stereo not given) | 95.9% (inactive)
14 | COc1ccc(-c2nnc(COc3ccc(NC(=O)Nc4ccc(Cl)c(C(F)(F)F)c4)cc3F)o2)cc1 | -1.59% (active)
15 | Clc1nc(-c2cccnc2)nc2sc3c(c12)CCCCCC3 | 94.1% (inactive)
16 | COC1=CC(c2ccc[nH]2)=N/C1=C\c1[nH]c(C)c(C(=O)CCC(=O)Oc2ccc3c(c2)CCC2C3CC[C@]3(C)[C@@H](O)CC[C@@H]23)c1C (stereo not given in full) | -12.7% (active)
17 | Oc1ccc(Cl)cc1-c1cc(-c2ccc(Cl)cc2)n[nH]1 | 84.3% (inactive)
18 | COc1cccc2nc(Nc3ccc(NC(=O)c4ccc5ncccc5c4)cc3)ccc12 | 83.4% (inactive)
19 | COc1ccc(/C=C/C(=O)c2cc(OC)c(OC)c(OC)c2)cc1OCc1cn(Cc2ccc(F)cc2)nn1 | 78.7% (inactive)
20 | COc1cc(C2C=C(C)N=C3SC=C(C)N32)cc(OC)c1OC (stereo not given) | -27.6% (active)

Row | SMILES | growth
21 | COc1ccc(C(=O)/C=C/c2ccc(/C=C/c3cc(OC)c(OC)c(OC)c3)cc2)cc1 | 80% (inactive)
22 | COc1cc(Cn2c(-c3nonc3N)nc3ccccc32)ccc1C | 6.72% (active)
23 | Cc1cc(NC(=O)COC(=O)c2sc3cc(F)ccc3c2Cl)no1 | 103% (inactive)
24 | CCCCn1c(=O)c(C2CNC(=O)c3ccccc3N2)cc2ccccc21 (stereo not given) | 88.7% (inactive)
25 | COc1cc2c(cc1OCCCCn1c(-c3cc(=O)c4ccccc4o3)nc3ccccc31)N=C[C@@H]1CCCN1C2=O | 121% (inactive)
26 | CCN(CC)c1cc(/C=C/c2ccc(OC)c(OC)c2)nc2cc(F)c(F)cc12 | -2.91% (active)
27 | COc1ccc(S(=O)(=O)N2CCN(c3cc4c(cc3F)c(=O)c(C(=O)O)cn4C3CC3)CC2)c(OC)c1 | 75.1% (inactive)
28 | Cc1ccc2c(c1)ncn2-c1ncnc2c1CC(C)c1ccccc1N2C (stereo not given) | -11.7% (active)
29 | O=c1oc2c([nH]c3ccc4ccccc4c32)c2ccccc12 | 106% (inactive)
30 | COc1cc(NCCCN=C(N)NC(N)=NC(C)C)c2ncccc2c1 | 120% (inactive)
31 | c1ccc2nc(-c3ccc4ccccc4n3)ccc2c1 | 97.3% (inactive)
32 | COc1ccc(C2CC(c3cccs3)=NN2c2ccc(S(=O)(=O)NC(=O)NCc3cccc(OC)c3)cc2)cc1 (stereo not given) | 102% (inactive)
33 | Nc1ccccc1C#C/C=C\C#Cc1cccc(O)c1 | 78.6% (inactive)
34 | CC1=NN2C(=NC3=C(CCC/C3=C\c3ccc(Cl)cc3)C2c2ccc(Cl)cc2)S1 (stereo not given) | 87.6% (inactive)
35 | COC1=CC(c2ccc[nH]2)=N/C1=C\c1[nH]c(C)c(CCCn2cc(CCCCCCCCC[C@@H]3Cc4cc(O)ccc4C4CC[C@]5(C)[C@@H](O)CC[C@H]5C43)nn2)c1C (stereo not given in full) | 62.1% (inactive)
36 | COc1ccc(-c2cn[nH]c2-c2cc(OC)c3c(c2)OCCO3)cc1 | -13.4% (active)
37 | C=CCn1c(C)nc2ccc(Nc3nc(Nc4ccc(F)cc4)nc4ccccc34)cc21 | 59.9% (inactive)
38 | O=C(O)c1cn(C2CC2)c2cc(N3CCN(S(=O)(=O)c4ccc(Cl)c(Cl)c4)CC3)c(F)cc2c1=O | 13.8% (inactive)
39 | CC/C=C\C/C=C\C[C@H](O)C/C=C1/C(=O)C=C[C@H]1C/C=C\CCC(=O)OC | 107% [8.25 µM] (inactive)
40 | COc1ccc(/C(=N\O)c2cc(OC)c(OC)c(OC)c2)c(OC)c1N | -19.3% (active)
